Rows were chosen to be rich in hits. Some 1.1% of all compounds tested hit in one or more screens of this group.
HUVEC tox IL1B = HUVEC cytotoxicity counter-screen, IL-1B stimulated; actives 0.41% (n = 94,000); HUVEC cell count loss, Hoechst imaging; cell count reduction, % at 2 µM;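 active means cell count reduction more than 3 SD above the screen-wide mean, cut at about 70% in these data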;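 further: normalized per plate to untreated control cells as the no-loss baseline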
Calb biofilm kill = kills Candida albicans biofilms. C. albicans biofilm + clotrimazole, Alamar Blue. inhibition, % at 6 µM. actives 0.14% (n = 85,000). AID 834;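 active means inhibition above 20%; inactive means inhibition below 20%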;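 further: preformed 24 hr biofilms exposed to compound for 48 hr; 0% = biofilm without compound and 100% = blank killed by clotrimazole plus chlorhexidine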
EphB4 antag = EphB4-ephrin-B2 interaction antagonism; EphB4 LBD / TNYL-RAW-Alexa532 peptide, fluorescence polarization; inhibition, % at 7 µM; actives 0.15% (n = 97,000); AID 720;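 active means inhibition above the screen-wide mean inhibition plus 3 SD, cut at about 15% in these data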;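 further: 0% = DMSO wells and 100% = excess unlabeled TNYL-RAW peptide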
Target sequence (P54760 whole entry, looked up, the tested form may be a part): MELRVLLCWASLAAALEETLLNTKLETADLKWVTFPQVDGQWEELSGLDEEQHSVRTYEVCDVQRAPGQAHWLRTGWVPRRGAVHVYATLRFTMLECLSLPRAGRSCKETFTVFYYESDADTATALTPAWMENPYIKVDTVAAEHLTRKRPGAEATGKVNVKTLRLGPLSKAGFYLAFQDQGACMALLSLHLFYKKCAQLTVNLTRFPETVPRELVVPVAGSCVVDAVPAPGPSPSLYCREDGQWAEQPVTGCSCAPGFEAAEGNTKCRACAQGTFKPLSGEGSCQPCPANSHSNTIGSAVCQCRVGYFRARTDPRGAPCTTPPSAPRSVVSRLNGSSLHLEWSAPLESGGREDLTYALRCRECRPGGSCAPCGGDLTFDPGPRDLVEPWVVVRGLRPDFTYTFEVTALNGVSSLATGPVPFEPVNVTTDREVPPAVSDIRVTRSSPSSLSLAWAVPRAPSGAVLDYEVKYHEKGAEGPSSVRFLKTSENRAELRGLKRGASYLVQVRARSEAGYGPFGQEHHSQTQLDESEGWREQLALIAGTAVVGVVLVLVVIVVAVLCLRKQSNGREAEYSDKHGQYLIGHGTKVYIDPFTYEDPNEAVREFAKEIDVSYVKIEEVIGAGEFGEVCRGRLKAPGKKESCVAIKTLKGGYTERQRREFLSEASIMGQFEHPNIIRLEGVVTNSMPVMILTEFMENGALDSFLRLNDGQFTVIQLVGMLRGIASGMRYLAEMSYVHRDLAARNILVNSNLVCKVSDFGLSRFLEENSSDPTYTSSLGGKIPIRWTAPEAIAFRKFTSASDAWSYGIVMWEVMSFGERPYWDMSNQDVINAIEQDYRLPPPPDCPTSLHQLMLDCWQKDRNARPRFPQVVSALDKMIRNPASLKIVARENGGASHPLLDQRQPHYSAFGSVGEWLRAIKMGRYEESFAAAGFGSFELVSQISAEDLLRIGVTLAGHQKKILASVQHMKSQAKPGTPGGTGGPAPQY
IL1B NFkB pot = enhances IL-1B driven NFkB nuclear translocation. actives 0.3% (n = 94,000). activation, % at 2 µM. HUVEC IL-1B NFkB p65 nuclear translocation imaging;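 active means activation above 40%, about the mean plus 3 SD, also judged a hit on visual image review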;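 further: percent activation is computed from the nuclear over cytoplasmic p65 intensity ratio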
IL1B NFkB inh = blocks IL-1B driven NFkB nuclear translocation in HUVEC cells. inhibition, % at 2 µM. actives 0.43% (n = 94,000). HUVEC IL-1B NFkB p65 nuclear translocation imaging. AID 796;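 active means inhibition above about 30% together with a positive call from visual inspection of the well image, limit read from the data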;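 further: nuclear over cytoplasmic p65 intensity ratio measured by imaging; 0% = IL-1B stimulated DMSO wells and 100% = unstimulated DMSO wells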
Active calls of the source: *; · = not tested or not shown; [ ] = dose if it differs, or a comment.

SMILES | HUVEC tox IL1B | Calb biofilm kill | EphB4 antag | IL1B NFkB pot | IL1B NFkB inh
CCCCCc1nnc(NC(=O)OCCC)s1 | 2 | 7 | -1 | -3 | 3
COC(=O)c1sc2cc(C(F)(F)F)cnc2c1-c1cccnc1 | -7 | · | 5 | -7 | 7
CC(Nc1ccccc1)c1cc(Cl)ccc1O (stereo not given) | 89* | 4 | -4 | -91 | 91*
COC(=O)c1ccc(S(=O)(=O)N2C3CCC2CC(NC(=O)C2CC2)C3)cc1 (stereo not given) | 84* | 6 | 6 | -23 | 23
CN(C(=O)c1ccc(NC(=O)c2cnccn2)cc1)C1CCCCC1 | · | 5 | · | · | ·
CC(=O)c1cc(F)c(N2CCN(C(=O)COc3ccc(F)cc3)CC2)cc1C | 83* | 4 | -8 | 16 | -16
COc1cccc(-c2nnc3sc(-c4ccccc4)nn23)c1 | · | 8 | · | · | ·
Cc1noc(C)c1S(=O)(=O)N1CCCC(C(=O)N2CCN(C3CCCCC3)CC2)C1 (stereo not given) | · | 6 | · | · | ·
O=C(CNC(=O)c1cnccn1)Nc1ccc(F)c(F)c1F | 5 | 5 | 1 | -5 | 5
CCN(CC)CCCn1c(=S)[nH]c2cc(Cl)ccc2c1=O | 78* | 2 | 6 | 0 | 0
CC1=C(C(N)=O)C(c2ccncc2)n2nc(-c3ccccc3Cl)nc2N1 (stereo not given) | 14 | 21* | -8 | 5 | -5
Cc1ccc(-c2nc3ccccn3c2NC(=O)c2ccco2)cc1 | 8 | -1 | 2 | 6 | -6
NS(=O)(=O)c1ccc(CNC(=O)CC23CC4CC(CC(C4)C2)C3)cc1 | 12 | · | -4 | -32 | 32*
CCCn1c(NC(=O)C2COc3ccccc3O2)nc2ccccc21 (stereo not given) | 28 | 12 | 17* | 3 | -3
CCN1CCCC1CNC(=O)c1nn(-c2ccc(C)cc2)c(=O)c2c1c1ccccc1n2C (stereo not given) | · | 4 | · | · | ·
O=C(Cn1cc(C(=O)C2CC2)c2ccccc21)NCc1ccccc1 | -31 | 7 | -7 | 19 | -19
CN1C(=O)/C(=C/c2ccccc2OCc2ccccc2F)NC1=S | 7 | · | 8 | -4 | 4
Cc1cc(C(=O)NCc2ccc(S(N)(=O)=O)cc2)c(C)o1 | -26 | 4 | 2 | -12 | 12
Cc1onc(-c2ccccc2Cl)c1C(=O)Nc1cccc(-c2cn3cccnc3n2)c1 | 85* | 3 | 4 | -94 | 94*
COc1cc(NC(=O)c2cc3ccccc3o2)c(OC)cc1Cl | 78* | 2 | -2 | -100 | 100*
c1ccc(-n2ncc3c(NCC4CCCO4)ncnc32)cc1 (stereo not given) | -20 | 7 | -2 | 18 | -18
CCOc1ccc(NS(=O)(=O)c2ccc3[nH]cc(C(=O)NC(C)CC)c(=O)c3c2)cc1 (stereo not given) | -15 | 1 | -1 | -4 | 4
Cc1ccc(Nc2cnn(C34CC5CC(CC(CC(=O)O)(C5)C3)C4)c(=O)c2Cl)cc1 | 9 | -1 | 52* | -4 | 4
COc1ccc(-c2nc(CS(=O)CC(=O)NCCCN3CC(C)CC(C)C3)c(C)o2)cc1OC (stereo not given) | -47 | 6 | 5 | -12 | 14
COc1cccc(NS(=O)(=O)c2ccc3[nH]cc(C(=O)NCCC(C)C)c(=O)c3c2)c1 | 91* | 3 | -10 | -19 | 19
SMILES | HUVEC tox IL1B | Calb biofilm kill | EphB4 antag | IL1B NFkB pot | IL1B NFkB inh
O=C(NCCc1csc(-c2cccnc2)n1)c1cccc2ccccc12 | 79* | 10 | -7 | -35 | 35*
O=C(NCc1ccco1)C1CCN(C(=O)c2cc3sccc3n2Cc2ccc(F)cc2)CC1 | 89* | 7 | -5 | -3 | 3
COC(=O)CCS(=O)(=O)c1ccc(Cl)c(Cl)c1 | 95* | 1 | 2 | 15 | -15
Cc1ccc(NS(C)(=O)=O)c(C(=O)c2ccccc2)c1 | -148 | 2 | 0 | -15 | 15
Cc1ccc(C(=O)CSc2nnc(-c3ccccc3)o2)cc1 | 93* | 10 | 2 | 5 | -5
CN1CCN(c2c3c(c(C#N)c4nc5ccccc5n24)CCCC3)CC1 | · | 9 | · | · | ·
c1cnc(N2CCN(c3ncnc4c3oc3ccccc34)CC2)nc1 | · | 7 | · | · | ·
O=C(NCN1CCCCC1)c1cnccn1 | 90* | 3 | -7 | 12 | -12
O=C(NCCOC(=O)c1ccc(Cl)cc1)c1cccnc1 | -13 | 0 | 2 | 12 | -12
c1ccc(-c2csc(Nc3ccc4c(c3)OCCO4)n2)cc1 | -112 | 5 | 1 | -44 | 44*
COCCn1c(C)cc(C(=O)COc2nc3ccccc3nc2C)c1C | -2 | 3 | 20* | -3 | 3
Cc1cc(C)n(-c2nc(SCCN(C)C)c3c4c(sc3n2)COC(C)(C)C4)n1 | -29 | · | -8 | 9 | -9
O=C(Nc1c(-c2ccccc2)nc2ccccn12)c1ccco1 | 94* | 5 | 5 | -12 | 12
Clc1ccc(OCc2nn3c(-c4ccncc4)nnc3s2)cc1 | -18 | 11 | -9 | 46* | -46
COc1ccc(NC(=O)[C@H](CCS(C)(=O)=O)N2Cc3ccccc3C2=O)c(OC)c1 | -2 | 14 | -6 | 25 | -25
CC(=O)Nc1ccc(S(=O)(=O)NCCc2ccc(S(N)(=O)=O)cc2)cc1 | -14 | · | 4 | -30 | 30*
O=C(Nc1ccc2nc(-c3cccs3)[nH]c2c1)c1cccs1 | 90* | -7 | 4 | -6 | 6
Cc1cccc2sc(NC(=O)Cn3cccc3)nc12 | 3 | 4 | 1 | 0 | 0
CCCc1nnc(SCc2ccc(C(=O)OC)o2)n1N | 1 | -2 | 39*[fluorescence artefact?] | 2 | -2
O=S(=O)(N/N=C\C=C\c1ccccc1)c1ccc(Cl)cc1 | 12 | · | 3 | 12 | -12
O=C(Nc1ccccc1)N1CCOCC1 | -15 | 4 | 1 | -13 | 13
CCn1nc2cc(C(=O)NCc3cc(C(F)(F)F)cc(C(F)(F)F)c3)ccc2c1OC | -14 | · | -10 | 2 | -2
COC(=O)c1ccc(CSc2nnc3ccccn23)o1 | -3 | 7 | -15 | 152* | -152
COc1ccc(N2C(C)=CS/C2=C(/C#N)c2nnc(N3CCOCC3)n2-c2ccccc2)cc1 | -9 | · | -4 | 46* | -46
Fc1ccccc1CSc1nnc(-c2ccccc2)o1 | 92* | -1 | -7 | 14 | -14
SMILES | HUVEC tox IL1B | Calb biofilm kill | EphB4 antag | IL1B NFkB pot | IL1B NFkB inh
COc1ccc(C(=O)COC(=O)c2ccco2)cc1 | -24 | 1 | -9 | 36 | -36
COc1cc2[nH]c(=O)n(Cc3ccc(C(=O)NC4CCCC4)cc3)c(=O)c2cc1OC | 2 | 24* | 0 | 46* | -46
CSC(=O)CC(=O)NC(=O)c1ccccc1 | 89* | 12 | -7 | -2 | 2
CC1CCCCN1C(=O)Cn1cc(/C=C2/C(=O)Nc3ccccc32)c2ccccc21 (stereo not given) | -33 | 10 | -4 | -4 | 4
CSc1nc2sc3c(c2c(=O)n1C)CCC(C)C3 (stereo not given) | -30 | 5 | -4 | 2 | -2
O=C(NCCCN1CCOCC1)C(C(=O)c1ccccc1)n1ccccc1=O (stereo not given) | -23 | 7 | -6 | 24 | -24

High-throughput results from PubChem BioAssay.
